Counter-ions that a name gives are not always drawn.
Test system: Vero E6 infected with SARS-CoV-2
Experiment: inhibition of SARS-CoV-2 cytopathic effect; higher = more antiviral protection, active = above 15
Conditions: 48 h

Measured: inhibition of SARS-CoV-2 cytopathic effect

COC[C@@H](c1ccc(C(F)(F)F)cc1)N1CCN(C2(C)CCN(C(=O)c3c(C)ncnc3C)CC2)C[C@@H]1C [vicriviroc]
inactive: 1 nM -0.96% | 8.33 nM -0.11% | 100 nM -0.52% | 833.33 nM 0.02% | 10000 nM -0.9%

CN1CCN(c2ccc(/C=C(\C#N)c3ccccc3Br)cc2)CC1
inactive: 1 nM 2.51% | 8.33 nM -1.94% | 100 nM -3.13% | 833.33 nM -2.26% | 10000 nM -2.17%

CS(=O)(=O)CCNCc1nc(-c2ccc3ncnc(Nc4ccc(OCc5cccc(F)c5)c(Cl)c4)c3c2)cs1
inactive: 1 nM 1.4% | 8.33 nM 3.81% | 100 nM 0.15% | 833.33 nM -4.71% | 10000 nM -4.14%

CC1=C(C(=O)OC(C)C)C(c2cccc([N+](=O)[O-])c2)C(C(=O)OC2CN(C(c3ccccc3)c3ccccc3)C2)=C(N)N1 (stereo not given) [azelnidipine]
inactive: 1 nM 3.44% | 8.33 nM 1.14% | 100 nM -0.26% | 833.33 nM 0.91% | 10000 nM -6.87%

COc1cccc2c1C(=O)c1c(O)c3c(c(O)c1C2=O)C[C@@](O)(C(=O)CO)C[C@@H]3O[C@H]1C[C@H](N2CCO[C@H](OC)C2)[C@H](O)[C@H](C)O1 [nemorubicin]
inactive: 1 nM 1.94% | 8.33 nM -5.08% | 100 nM -8.02% | 833.33 nM -7.55% | 10000 nM -7.13%

COc1ccc(CN2CCN(C(c3ccc(F)cc3)c3ccc(F)cc3)CC2)c(OC)c1OC [lomerizine]
inactive: 1 nM 1.2% | 8.33 nM -4.42% | 100 nM -2.46% | 833.33 nM -4.97% | 10000 nM -3.64%

CC(C)(NS(=O)(=O)c1ccc(Oc2ccc(F)cc2)cc1)C(=O)NO
inactive: 1 nM 3.55% | 8.33 nM 0.75% | 100 nM 2.56% | 833.33 nM 0.48% | 10000 nM -0.6%

Cn1c(=O)cc(N2CCC[C@@H](N)C2)n(Cc2cc(F)ccc2C#N)c1=O [trelagliptin]
inactive: 1 nM -1.51% | 8.33 nM 0.34% | 100 nM 1.49% | 833.33 nM -0.45% | 10000 nM 3.01%

O=P(O)(NCCCl)NCCCl [palifosfamide]
inactive: 1 nM 0.85% | 8.33 nM 0.49% | 100 nM 3.57% | 833.33 nM -1.07% | 10000 nM -7.07%

Cc1cc(C)cc(C(=O)N(C)[C@H](Cc2ccc(-c3ccccc3)cc2)C(=O)N[C@@H](Cc2c[nH]c3ccccc23)C(=O)O)c1
inactive: 1 nM 0.46% | 8.33 nM 3.13% | 100 nM 5.42% | 833.33 nM 0.47% | 10000 nM 1.98%

COc1cc(N)cn[n+]1-c1ccccc1 [amezinium]
inactive: 1 nM -1.03% | 8.33 nM -0.58% | 100 nM 0.21% | 833.33 nM 0.15% | 10000 nM -1.56%

CC(C)(C)NCC(O)c1ccccc1Cl (stereo not given) [tulobuterol]
inactive: 1 nM 2.01% | 8.33 nM 1.33% | 100 nM -0.63% | 833.33 nM -10.6% | 10000 nM 2%

COc1ccc(-c2c(C)c(C(=O)NN3CCCCC3)nn2-c2ccc(Cl)cc2Cl)cc1
inactive: 1 nM -1.3% | 8.33 nM -1.23% | 100 nM -5.55% | 833.33 nM -3.38% | 10000 nM -1.1%

COc1c(-c2ccc3cc(NS(C)(=O)=O)ccc3c2)cc(-n2ccc(=O)[nH]c2=O)cc1C(C)(C)C [dasabuvir]
inactive: 1 nM 1.02% | 8.33 nM -0.41% | 100 nM 0.27% | 833.33 nM 1.41% | 10000 nM 2.61%

COc1ccc(CC2NCCc3cc(OC)c(OC)cc32)cc1OC (stereo not given) [tetrahydropapaverine]
inactive: 1 nM 1.62% | 8.33 nM 0.89% | 100 nM -0.93% | 833.33 nM -3.46% | 10000 nM -3.09%

O=C(Nc1cccc2c(=O)cc(-c3nnn[nH]3)oc12)c1ccc(OCCCCc2ccccc2)cc1 [pranlukast]
inactive: 1 nM -0.09% | 8.33 nM 2.87% | 100 nM 0.47% | 833.33 nM -3.27% | 10000 nM 1.15%

CC[C@]1(O)C[C@H]2CN(CCc3c([nH]c4ccccc34)[C@@](C(=O)OC)(c3cc4c(cc3OC)N(C=O)[C@H]3[C@@](O)(C(=O)OC)[C@H](OC(C)=O)[C@]5(CC)C=CCN6CC[C@]43[C@@H]65)C2)C1 [Vincristine (sulfate)]
inactive: 1 nM -1.47% | 8.33 nM -1.12% | 100 nM 0.94% | 833.33 nM 0.14% | 10000 nM -0.29%

CC[N+](C)(CC)CCOC(=O)C(O)(c1ccccc1)C1CCCCC1 (stereo not given) [oxyphenonium]
inactive: 1 nM -1.8% | 8.33 nM -1.33% | 100 nM -2.81% | 833.33 nM 0.58% | 10000 nM -1.5%

CC(C)n1nnc2cc(C(=O)O)ccc21
inactive: 1 nM 2.69% | 8.33 nM 0.35% | 100 nM -0.23% | 833.33 nM -0.38% | 10000 nM -1.63%

N#Cc1c[nH]c2c(C(=O)N3CCN(CCc4ccc(F)cc4)CC3)cccc12 [pruvanserin]
inactive: 1 nM 3.23% | 8.33 nM -1.53% | 100 nM 2.62% | 833.33 nM 1.31% | 10000 nM 1.69%

O=C1C(O)=C([C@H]2CC[C@H](c3ccc(Cl)cc3)CC2)C(=O)c2ccccc21 [atovaquone]
inactive: 1 nM 0.09% | 8.33 nM -1.67% | 100 nM -3.09% | 833.33 nM -1.77% | 10000 nM -9.21%

C[N+](C)(C)CCCCCCCCCC[N+](C)(C)C [decamethonium]
inactive: 1 nM -3.35% | 8.33 nM -4.24% | 100 nM -5.16% | 833.33 nM -3.23% | 10000 nM -1.94%

CN(C)CCOc1ccc(/C(=C(/CCCl)c2ccccc2)c2ccccc2)cc1 [Toremifene citrate]
inactive: 1 nM 0.8% | 8.33 nM 0.55% | 100 nM -0.55% | 833.33 nM 0.65% | 10000 nM 3.86%

CC1(C)S[C@@H]2[C@H](NC(=O)[C@H](NC(=O)N3CCN(S(C)(=O)=O)C3=O)c3ccccc3)C(=O)N2[C@H]1C(=O)O [mezlocillin]
inactive: 1 nM -0.34% | 8.33 nM 0.68% | 100 nM -1.11% | 833.33 nM -0.82% | 10000 nM 0.79%

CN(C)NC(=O)CCC(=O)O [daminozide]
inactive: 1 nM -0.2% | 8.33 nM 2.15% | 100 nM 0.35% | 833.33 nM 0.11% | 10000 nM 1.18%

O=C(N[C@@H]1CC[C@@H](c2cccc(F)c2F)CN(CC(F)(F)F)C1=O)N1CCC(n2c(=O)[nH]c3ncccc32)CC1 [telcagepant]
inactive: 1 nM 0.8% | 8.33 nM 6.42% | 100 nM 7.5% | 833.33 nM 2.53% | 10000 nM 5.63%

CC[C@@H](CO)NCCN[C@@H](CC)CO [ethambutol]
inactive: 1 nM 3.83% | 8.33 nM 4.26% | 100 nM 4.86% | 833.33 nM 5.12% | 10000 nM 2.55%

NCC(O)(CS(=O)(=O)O)c1ccc(Cl)cc1 (stereo not given) [2-hydroxysaclofen]
inactive: 1 nM 0.19% | 8.33 nM 1.62% | 100 nM -0.08% | 833.33 nM 3.7% | 10000 nM 0.53%

O=C1C[C@@H]2OCC=C3CN4CC[C@]56c7ccccc7N1[C@H]5[C@H]2[C@H]3C[C@H]46 [strychnine]
inactive: 1 nM -0.53% | 8.33 nM 0.64% | 100 nM 5.93% | 833.33 nM 3.93% | 10000 nM 1.26%

CCCC(=O)O [sodium-butyrate]
inactive: 1 nM -1.28% | 8.33 nM -0.1% | 100 nM 1.57% | 833.33 nM -0.53% | 10000 nM 0.24%

CCc1c(-c2ccccc2)c(-c2ccccc2)nn1-c1ccccc1-c1cccc(OCC(=O)O)c1
inactive: 1 nM -2.24% | 8.33 nM 3.84% | 100 nM 0.2% | 833.33 nM 0.13% | 10000 nM -0.58%

CC(C)(S)C(N)C(=O)O (stereo in doubt) [penicillamine-(racemic)]
inactive: 1 nM -0.3% | 8.33 nM -1.45% | 100 nM -0.335% | 833.33 nM -1.03% | 10000 nM -0.18%

O=C(Nc1cc(C(F)(F)F)cc(C(F)(F)F)c1)Nc1c(Br)cc(Br)cc1-c1nnn[nH]1
inactive: 1 nM 1.22% | 8.33 nM 1.04% | 100 nM -0.61% | 833.33 nM -2.22% | 10000 nM -3.2%

C=CC(=O)Nc1cc2c(Nc3ccc(F)c(Cl)c3)ncnc2cc1OCCCN1CCOCC1 [canertinib]
inactive: 1 nM 2.3% | 8.33 nM -2.25% | 100 nM -6.93% | 833.33 nM -13.4% | 10000 nM -20.1%

C[C@@H]1C[C@H]2[C@@H]3C[C@H](F)C4=CC(=O)C=C[C@]4(C)[C@@]3(F)[C@@H](O)C[C@]2(C)[C@@]1(O)C(=O)COC(=O)C(C)(C)C [flumethasone-pivalate]
inactive: 1 nM -0.06% | 8.33 nM -2.13% | 100 nM -1.68% | 833.33 nM -1.81% | 10000 nM 6.04%

O=C(N[C@@H](Cc1c[nH]c2ccccc12)C(=O)O)c1ccc(Cl)cc1 [benzotript]
inactive: 1 nM 1.07% | 8.33 nM 1.9% | 100 nM 2.83% | 833.33 nM 2.01% | 10000 nM 3.35%

Cc1c(C2CCN(CCc3ccccc3)CC2)noc1-c1ccc(Cl)cc1
inactive: 1 nM -1.74% | 8.33 nM 5.24% | 100 nM 6.13% | 833.33 nM 4.32% | 10000 nM -5.7%

From the supplement of paper PMC13380429
